Assay results as given in PubChem BioAssay AID376 (PDSP, 2006).
In all, about 2,000 compounds went through this assay and about 250 (12%) were called active. The list comes from a sample in which actives are over-represented; it also holds similar structures and randomly drawn compounds. A number with no mark means an inactive call. Rule as the data show it: active = hERG blockade below about -20% or above about 20%; inactive = in between.

molecular target: Voltage-gated inwardly rectifying potassium channel KCNH2 (Homo sapiens) (UniProt Q12809); assay: modulators of KCNH2 ion channel function, cellular (AID 376); conditions: hERG-expressing cells, channel activity single-concentration screen; concentration not given here;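 also: 0% = buffer alone and 100% = reference blocker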
Sequence (Q12809 whole entry, looked up): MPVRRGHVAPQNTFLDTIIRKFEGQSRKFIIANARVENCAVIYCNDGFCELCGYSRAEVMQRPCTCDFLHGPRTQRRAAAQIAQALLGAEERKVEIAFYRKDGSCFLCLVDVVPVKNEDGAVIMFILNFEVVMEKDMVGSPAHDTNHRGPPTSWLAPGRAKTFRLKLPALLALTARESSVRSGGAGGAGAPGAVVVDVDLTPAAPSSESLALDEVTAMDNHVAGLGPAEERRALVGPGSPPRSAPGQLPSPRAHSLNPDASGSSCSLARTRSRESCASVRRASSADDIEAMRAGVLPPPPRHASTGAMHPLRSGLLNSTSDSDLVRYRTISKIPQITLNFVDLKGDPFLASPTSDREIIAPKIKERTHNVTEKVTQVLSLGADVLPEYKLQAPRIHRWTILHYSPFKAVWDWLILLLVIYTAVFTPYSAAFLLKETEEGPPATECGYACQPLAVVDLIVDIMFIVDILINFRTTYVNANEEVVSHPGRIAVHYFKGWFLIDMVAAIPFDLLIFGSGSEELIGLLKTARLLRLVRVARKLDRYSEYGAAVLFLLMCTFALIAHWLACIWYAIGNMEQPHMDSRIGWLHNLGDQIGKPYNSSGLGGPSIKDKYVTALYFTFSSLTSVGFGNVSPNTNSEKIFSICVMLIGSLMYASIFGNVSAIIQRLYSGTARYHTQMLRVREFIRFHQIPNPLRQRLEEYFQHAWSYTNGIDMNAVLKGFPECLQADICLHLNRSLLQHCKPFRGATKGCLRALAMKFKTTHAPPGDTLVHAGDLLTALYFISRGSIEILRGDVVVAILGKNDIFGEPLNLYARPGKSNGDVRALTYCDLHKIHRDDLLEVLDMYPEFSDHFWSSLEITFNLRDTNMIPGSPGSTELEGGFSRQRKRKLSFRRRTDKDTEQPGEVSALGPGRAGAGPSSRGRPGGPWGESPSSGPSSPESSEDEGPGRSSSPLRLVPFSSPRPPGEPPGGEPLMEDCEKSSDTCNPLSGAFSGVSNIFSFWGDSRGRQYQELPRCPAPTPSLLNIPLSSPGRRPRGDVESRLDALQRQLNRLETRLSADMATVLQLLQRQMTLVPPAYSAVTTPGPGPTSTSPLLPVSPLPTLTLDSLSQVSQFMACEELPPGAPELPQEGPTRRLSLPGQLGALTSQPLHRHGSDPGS

Structure (SMILES) | hERG blockade
NC(=O)CC(N)c1nn[nH]n1 (stereo unspecified) | -2.74%
O=CNC(Cc1cnc[nH]1)C(=O)O (stereo unspecified) | -6.41%
NCOC(=O)Cc1ccc(Br)cc1 | -16.9%
Cc1nc2sc3c(c2c(=O)[nH]1)CCCC3 | -7.98%
Clc1ccc(-c2noc(CN3CCCCC3)n2)cc1 | -11.3%
CSc1ccc(NC(=O)C2CCCCC2C(=O)O)cc1 (stereo unspecified) | 10.7%
NC(Cc1cccc([N+](=O)[O-])c1)C(=O)O (stereo unspecified) | 7.25%
O=C(O)C1C2C=CC(O2)C1C(=O)NCc1ccncc1 (stereo unspecified) | -11%
NC(=O)CS(=O)CC(N)C(=O)O (stereo unspecified) | 5.23%
O=C(Cn1ccc(=O)[nH]c1=O)Nc1ccc(C(=O)O)c(O)c1 | -7.44%
O=C1c2ccccc2C(=O)c2c(NC(=O)c3ccc4c5c(ncnc35)-c3ccccc3C4=O)cccc21 | 6.48%
COc1cc(CN2CCCCC2)cc2cc(C(=O)O)c(=O)oc12 | 4.84%
Cc1cccc(Cl)c1NCC(O)CN1CCN(C)CC1 (stereo unspecified) | -2.1%
CN1CCN(CCCNN)CC1 | -5.53%
c1ccc2c(c1)C(=Nc1ccc(N=C3c4ccccc4-c4ccccc43)cc1)c1ccccc1-2 | 6.51%
COc1ccc2c(c1)CN(C(C)C1CCC3C4CCC5CC(O)CCC5(C)C4CCC31C)CO2 (stereo unspecified) | 51.3% (active)
CN(C)S(=O)(=O)Nc1ccccn1 | 4.55%
CC1CCCC=CC2CC(OC(=O)CN(C)C)CC2C(O)C=CC(=O)O1 (stereo unspecified) | -21.9% (active)
O=C(O)CN(CCN(CC(=O)O)CC(=O)O)CC(=O)O.[Mn+2] | -6.49%
O=S(=O)(O)c1ccc2c(N=Nc3c(O)ccc4ccccc34)cccc2c1 | 49.9% (active)
O=C1c2ccccc2C(=O)c2c(Nc3ccc4c5c(cccc35)C(=O)c3ccccc3-4)cccc21 | -13.6%
N#Cc1c(NC(=O)C(F)(F)F)sc2c3c(=O)c4ccccc4c(=O)c=3oc3ccccc3c12 | 59% (active)
CC(N)C(C)Cc1ccccc1 (stereo unspecified) | 8.67%
O=C(O)c1ccc([N+](=O)[O-])c(P(=O)(O)O)c1 | -6.85%
NC(C(=O)O)C(O)c1cnc[nH]1 (stereo unspecified) | 2.25%
CC(C)C1=CC23CCC4C(C)(C(=O)O)CCCC4(C)C2CC1C(C(=O)O)C3C(=O)O (stereo unspecified) | 6.18%

Structure (SMILES) | hERG blockade
CN(C)CCNc1nc2c(c(=O)n(C)c(=O)n2C)n1C | 34% (active)
CN(C)CCCc1c2ccccc2nc2ccc(Cl)cc12 | 35.2% (active)
NC(Cc1ccccc1)C(=O)O (stereo unspecified) | 16.4%
O=C(O)c1c2c(c(O)c3c1CN(C1CCCCC1)CO3)OCN(C1CCCCC1)C2 | -1.92%
COc1ccc(C(=O)NN=C2C(=O)c3c(C)cc(C)cc3CC2(C)C)cc1 | 8.71%
CCCCSCc1nc2nc(Cl)c(Cl)nc2[nH]1 | -33.6% (active)
O=C(Nc1cccc2ccccc12)c1ccccc1 | -30.7% (active)
C[N+](C)(N)CCC[N+](C)(C)N | -2.4%
O=C(O)C(=Cc1ccncc1)c1cccc2ccccc12 | 0.772%
c1ccc(-c2cc(-c3cc(-c4ccccn4)[nH]n3)n[nH]2)nc1 | 6.68%
CCOC(=O)Cn1c(C(F)(F)F)nc2nc(Cl)c(Cl)nc21 | 13.4%
Cc1ccc(C(N)=Nc2ccccc2)cc1 | 8.7%
NS(=O)(=O)c1cc2c(cc1Cl)=NC(CCC(=O)O)=NS=2(=O)O | -4.14%
NCCNS(=O)(=O)c1ccc(N)cc1 | 2.62%
O=C(O)c1c(-c2c3ccc(=O)cc-3oc3cc(O)ccc23)cc2ccccc2c1-c1ccccc1 | 11.7%
Cn1ccnc1CC(C)(O)c1ccccc1 (stereo unspecified) | -2.58%
CCN(CC)CC[n+]1ccc2c(C)c3[nH]c4ccc(O)cc4c3c(C)c2c1 | 45.4% (active)
C(=NNc1ccccn1)c1cccnc1 | 20.3% (active)
CC1CCN(CC(=O)N2c3ccccc3Sc3cc4ccccc4cc32)CC1 | 14%
CCN(Cc1cc(Cl)cc(C)c1O)Cc1c(O)ccc2ccccc12 | 13%
CC12CCC(=O)C=C1CCC1C2C(O)CC2(C)C1CCC2(O)C(=O)COC(=O)C1CCCC1 (stereo unspecified) | -2.63%
CC(CCc1nc2ccccc2s1)(c1ccc(O)cc1)c1ccc(O)cc1 | 24% (active)
O=C(O)C(CCc1ccccc1)N1C(=O)c2ccccc2C1=O (stereo unspecified) | 0.137%
CC(C(=O)c1ccccc1)C(c1ccccc1)N1CCOCC1 (stereo unspecified) | -13.1%
COc1cccc2c1C(=O)c1c(O)c3c(c(O)c1C2=O)CC(O)(C(=O)CO)CC3OC1CC(N)C(O)C(C)O1.[W] (stereo unspecified) | 0.939%
CC12CCC3c4ccc(O)cc4CCC3C1CCC2OC(=O)CCC1CCCC1 (stereo unspecified) | 6.8%

Structure (SMILES) | hERG blockade
Cc1ccc(S(=O)(=O)Oc2cc(S(=O)(=O)O)cc3cc(S(=O)(=O)O)cc(N)c23)cc1 | 11.5%
NCCSCC(N)C(=O)O (stereo unspecified) | 1.01%
O=C(O)CCc1c2ccc(=O)c(O)c-2oc2c(O)c(O)ccc12 | 6.94%
[N-]=[N+]=NC1C(O)C(CO)OC1n1cnc2c(N)ncnc21 (stereo unspecified) | -1.39%
CC1(C)N=C(N)N=C(N)N1c1cccc(OCc2cccc([N+](=O)[O-])c2)c1 | -1.1%
O=C(O)CC(Cc1ccc2c(c1)OCO2)C(=O)O (stereo unspecified) | 6.12%
NC(Cc1c[nH]c2ccc([N+](=O)[O-])cc12)C(=O)O (stereo unspecified) | 7.32%
NC(N)=Nc1ccc(-c2ccc(N=C(N)N)cc2)cc1 | -0.0188%
O=C(NC1(C(=O)O)CC1c1ccccc1)c1ccccc1 (stereo unspecified) | 6.62%
CC(C)(CO)N1CCN(C(=S)Nc2ccccc2)CC1 | 0.768%
Oc1ccc(CNCc2ccccc2)c2cccnc12 | 7.55%
Nc1ncnc2nn(C3OC(CO)C(O)C3O)nc12 (stereo unspecified) | 13.3%
COc1cc(C)cc2c(-c3c(O)cc(O)c4c3CC(C)NC4C)cc(-c3cc(-c4c(O)cc(O)c5c4CC(C)NC5C)c4cc(C)cc(OC)c4c3O)c(O)c12 (stereo unspecified) | 22.2% (active)
CN1CCN(CCCN)CC1 | -1.63%
Cc1cc(Cc2cc(C)cc(C(C)(C)C)c2O)c(O)c(Cc2cc(C)cc(C(C)(C)C)c2O)c1 | 15.5%
Cc1cc(C)nc(NC(=O)COc2ccc(Cl)cc2)c1 | 16.6%
S=C(Nc1ccc2cn[nH]c2c1)Nc1ccc2cn[nH]c2c1 | -19.3%
OC(CNc1ccccn1)c1ccccc1 (stereo unspecified) | 5.58%
C=C(C)COc1ccc2c(c1)CCC1C2CCC2(C)C(=O)C(=NO)CC12 (stereo unspecified) | 0.877%
CC(NC(=O)C1(N)CCCC1)C(=O)O (stereo unspecified) | -5.06%
Fc1cccc(CSc2ncnc3c2ncn3C2CCCS2)c1 (stereo unspecified) | 12.5%
CC(C)Cn1cnc2c(Sc3c([N+](=O)[O-])ncn3C)nc(N)nc21 | 4.65%
O=C(O)c1ccc(Oc2nc3ccccc3s2)cc1 | 1.79%
O=C(CSC1=NCCN1)Nc1ccccc1 | 8.84%
CCn1c(CCCc2nc3c([nH]2)c(=O)n(C)c(=O)n3C)nc2c1c(=O)n(C)c(=O)n2C | 25.2% (active)
CC(C)CN(CC#N)CC(C)C | 1.01%

Structure (SMILES) | hERG blockade
Oc1c(C(Nc2ccccn2)c2ccccc2)ccc2cccnc12 (stereo unspecified) | 12.1%
CC1(C)C2CCC1(CC(=O)O)C(Cl)C2 (stereo unspecified) | -22.5% (active)
N=C(N)SC1c2ccccc2-c2cc([N+](=O)[O-])ccc21 (stereo unspecified) | 50.8% (active)
O=S1(=O)NC2CCC3NS(=O)(=O)NC4CCC(N1)N4S(=O)(=O)N23 (stereo unspecified) | 0.569%
Nc1cc(S(N)(=O)=O)ccc1SSc1ccc(S(N)(=O)=O)cc1N | -0.877%
c1ccc(COC2NCCN2Cc2ccccc2)cc1 (stereo unspecified) | 7.69%
COC1C=COC2(C)Oc3c(C)c(O)c4c(O)c(cc(O)c4c3C2=O)NC(=O)C(C)=CC=CC(C)C(O)C(C)C(O)C(C)C(OC(C)=O)C1C (stereo unspecified) | 8.1%
Cc1c[n+](=O)c2ccccc2n1[O-] | -5%
N=C(N)c1ccc(C=Cc2ccc(C(=N)N)cc2)cc1 | 30.2% (active)
CC1=NN(C(=O)c2ccncc2)C(=O)C1N=Nc1ccc2ccccc2c1 (stereo unspecified) | 21.5% (active)
COC(=O)C1C(OS(=O)(=O)O)CCC2CN3CCc4c([nH]c5ccccc45)C3CC21 (stereo unspecified) | -1.73%
Nc1nc(-c2ccccc2)c(-c2ccccc2)c(-c2nc(N)nc(-c3ccccc3)c2-c2ccccc2)n1 | 1.5%
OC(CCN1CCCCC1)(c1ccccc1)c1ccccc1 | 11.6%
CC(CO)(CO)Nc1ncnc2ccccc12 | 2.95%
O=C(O)C(=Cc1ccnc2ccccc12)C(=O)O | 3.04%
O=C(O)c1ccc([N+]2=Cn3c(nc4ccccc43)C2)cc1 | 6.37%
BrC(c1cccc2ccccc12)c1cccc2ccccc12 | -6.84%
C[N+]1(Cc2ccc(Cl)c(Cl)c2)CCCC1c1ccc[n+](Cc2ccc(Cl)c(Cl)c2)c1 (stereo unspecified) | 16.1%
CN(C)CCCn1c2c3ccccc3ccc2c2oc(=O)c3ccccc3c21 | 122% (active)
NNC(=O)CCSc1ccccc1 | 3.37%
O=C(O)C1CCCCC1C(=O)Nc1nc2ccccc2[nH]1 (stereo unspecified) | 28.5% (active)
CC(C)C(Sc1nc(N)nc2nc[nH]c12)C(=O)O (stereo unspecified) | 1.36%
Cc1c2ccccc2c(CSC(=N)N)c2ccccc12 | 103% (active)
